Experimental data reported in PubChem BioAssay AID2606 (The Scripps Research Institute Molecular Screening Center, 2010).
Hit rate of the full screen: of about 320,000 compounds, about 160 (0.05%) were called active. Cut-off read from the data, not from the text of the source: active = inhibition above about 38%; inactive = the rest. The entries come from a sample that favours actives as a whole.

Each compound was assayed against Serine protease Rv3671c (Mycobacterium tuberculosis (strain ATCC 25618 / H37Rv)) (UniProt P9WHR9) (assay: Rv3671c serine protease inhibitors, primary screen, biochemical, fluorescence polarization, M. tuberculosis H37Rv (AID 2606;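 note: extracellular domain of Rv3671c used as enzyme; 0% = enzyme with DMSO and 100% = no enzyme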)). Conditions: at 5.96 µM; stronger effect = higher value.
Serine protease Rv3671c (Mycobacterium tuberculosis (strain ATCC 25618 / H37Rv)), sequence (P9WHR9 whole entry, looked up, the tested form may be a part): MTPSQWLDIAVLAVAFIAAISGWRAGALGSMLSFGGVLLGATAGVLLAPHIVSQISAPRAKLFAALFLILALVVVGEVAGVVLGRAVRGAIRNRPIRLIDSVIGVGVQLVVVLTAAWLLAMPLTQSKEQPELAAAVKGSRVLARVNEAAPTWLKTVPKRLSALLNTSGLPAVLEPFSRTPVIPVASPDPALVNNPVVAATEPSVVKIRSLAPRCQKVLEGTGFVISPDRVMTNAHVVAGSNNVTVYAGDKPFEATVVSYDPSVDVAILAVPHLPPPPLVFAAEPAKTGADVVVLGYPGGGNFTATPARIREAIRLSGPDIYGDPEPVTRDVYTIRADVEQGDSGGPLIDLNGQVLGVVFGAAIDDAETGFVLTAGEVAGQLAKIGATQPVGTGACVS

SMILES	inhibition
O=C(COc1ccccc1Cl)N1CCCCCCC1	-10.1% (inactive)
CCN(CC)C(=O)CSc1nnc(-c2cnccn2)n1-c1ccc(C)cc1	-10.7% (inactive)
C[C@@H](C(=O)Nc1ccc2ccccc2c1)[C@@H]1C[C@@]1(C)[C@@H](NC(=O)c1cccnc1)c1ccccc1	-17.9% (inactive)
COc1ccc(NC(=O)c2cc([N+](=O)[O-])ccc2NC(=O)CNC2CCCCC2C)c(OC)c1 (configuration not stated)	-11.9% (inactive)
O=C(COC(=O)c1cc(=O)[nH]c2ccccc12)Nc1nc(-c2cccc(Br)c2)cs1	-76% (inactive)
OC(c1ccccc1)c1nccn1Cc1ccccc1 (configuration not stated)	0.91% (inactive)
COC(C/C=C/C(=O)[C@@H](C)OCc1ccccc1)OC	-4.04% (inactive)
Cc1ccccc1CSc1nnc(CCCCCNC(=O)OC(C)(C)C)o1	-2.88% (inactive)
Cc1ccc2c(c1)N(CCCC(=O)NCc1cccnc1)C(=O)CO2	5.63% (inactive)
O=C(CNC(=O)c1ccccc1F)OCC(=O)c1c[nH]c2ccccc12	3.57% (inactive)
O=C(NCc1ccccc1)[C@@H]1CSC2c3ccccc3C(=O)N21 (some centres not stated)	5.62% (inactive)
C[C@@H]1NC(=O)[C@@]2(C)[C@@H](c3ccccc3)[C@H]3COc4ccccc4[C@@H]3N2C1=O	-7.74% (inactive)
Cc1cccc(C)c1NC(=O)N1CC=C(n2c(=O)[nH]c3ccccc32)CC1	1.3% (inactive)
O=C(O)C1=NN(c2c(F)c(F)cc(F)c2F)C(=O)CC1	-8.71% (inactive)
O=C(NCCN1CCOC1=O)C1CCC(=O)N(CCc2ccc(Cl)cc2)C1 (configuration not stated)	-0.05% (inactive)
O=C1c2ccccc2C(=O)N1CCc1nn[nH]n1	-7.39% (inactive)
C=CCN1CCN(C(=O)CCCc2ccccc2)CC1	-7.87% (inactive)
COc1ccccc1OCCNCC(O)COc1cccc2[nH]c3ccccc3c12 (configuration not stated)	-3.15% (inactive)
CC1CCCN(C(C(=O)Nc2ccc(C(C)C)cc2)c2ccc3c(c2)OCO3)C1 (configuration not stated)	2.73% (inactive)

SMILES	inhibition
CCOc1ccc(/C=C(/NC(=O)c2ccccc2)C(=O)NCCC(=O)O)cc1	-7.39% (inactive)
Fc1ccccc1CCNc1nnnn1-c1ccccc1	-6.29% (inactive)
COc1cccc(CNc2ncc(-c3ccccc3)n2C)c1	-4.35% (inactive)
O=S1(=O)CC(NCc2ccccc2)C(Nc2ccc(Cl)cc2)C1 (configuration not stated)	-2.48% (inactive)
CCN(C(=O)Cc1c(C(=O)O)n(CC)c2ccccc12)c1ccccc1C	4.47% (inactive)
O=C(Nc1cc(S(=O)(=O)Nc2ccc(Cl)cc2)ccc1O)c1ccc(F)cc1F	-20% (inactive)
C/C(=N\NC(=O)NC1CCCCC1)c1ccc(OC(F)F)cc1OC(F)F	-2.17% (inactive)
CC(=O)N1CCc2c(sc(NC(=O)CCS(=O)(=O)c3ccc(C)cc3)c2C(N)=O)C1	8.49% (inactive)
CC(Sc1nnc(Cc2ccc([N+](=O)[O-])cc2)o1)C(N)=O (configuration not stated)	-0.21% (inactive)
NS(=O)(=O)c1ccc(NC(=S)Nc2ccc(Br)c(Cl)c2)cc1	-3.02% (inactive)
CC(=O)N(C)c1ccc(NC(=O)Nc2cccc3ccccc23)cc1	1.7% (inactive)
C[C@@H](NC(=O)c1nc[nH]c1C(=O)N1CCN(C(=O)OC(C)(C)C)CC1)c1ccccc1	-6.88% (inactive)
COc1ccc(O[C@H]2C=C[C@@H](c3ccccc3)O[C@@H]2CO/N=C/C[C@@H]2C=C[C@H](OC(C)=O)[C@@H](COC(C)=O)O2)cc1	-1.84% (inactive)
COc1ccc(NC(=O)C(C)SCc2ccccc2)cc1 (configuration not stated)	0.17% (inactive)
C=CCOc1cccc(CNCc2cccnc2)c1	4.49% (inactive)
CCCN(CCC)S(=O)(=O)c1ccc(C(=O)NNC(=O)c2cc(OC)c(OC)c(OC)c2)cc1	2.22% (inactive)
COc1ccc(/C=N/N=C/c2c[nH]c(=O)c(C#N)c2Nc2ccccc2)cc1	-1.73% (inactive)
C=C(C)C(=O)Nc1cccc(C2=NOC3(C2)C[C@H](C(N)=O)N(C(=O)C(c2ccccc2)c2ccccc2)C3)c1 (some centres not stated)	-1.51% (inactive)
COc1cccc(CNC(=O)Cn2c(=O)oc3cc(S(=O)(=O)N4CCCCC4)ccc32)c1	-26.5% (inactive)

SMILES	inhibition
O=C(NCc1ccccc1)C1=C[C@@H](c2ccccc2)C[C@@H](OCCCCO)O1	-9.25% (inactive)
NNC(=O)c1cnn(-c2ccccc2)c1C(F)(F)F	2.2% (inactive)
CC1CC(=NNC(=O)C2COc3ccccc3O2)CC(C)(C)C1 (configuration not stated)	-11% (inactive)
COCCNc1nc2nonc2nc1N1CCCC1c1nccs1 (configuration not stated)	-4.76% (inactive)
C=C1C2C[C@H](O)C(C)(C)[C@@]2(O)[C@H](O)C[C@]23C[C@@](C)(O)[C@H](CC[C@H]12)[C@H]3O (some centres not stated)	8.16% (inactive)
O=C(NCc1ccc(Cl)cc1)c1cc2c(nc3sccn32)s1	-4.26% (inactive)
Cc1ccc(OCC(=O)c2cc(C)n(Cc3ccco3)c2C)c([N+](=O)[O-])n1	-2.09% (inactive)
COc1ccc(C(=O)OC(C)C(=O)NC2CCCC2)cc1S(=O)(=O)N1CCOCC1 (configuration not stated)	-4.37% (inactive)
CC(=O)c1ccc(N2CCN(S(=O)(=O)c3c(C)[nH]c(=O)[nH]c3=O)CC2)cc1	5.45% (inactive)
O=C(CSc1nnc(-c2ccoc2)o1)N1CCOCC1	6.68% (inactive)
CCN(CC)CCCN=C(N)N	1.64% (inactive)
COC(=O)C1=C(C)N(C(C)c2ccccc2)C(=O)/C1=C\c1ccco1 (configuration not stated)	4.05% (inactive)
O=C(COc1ccc(-c2ccccc2)cc1)NN=C1CCCC1	-4.38% (inactive)
CCC(=NC1CC(C)(C)NC(C)(C)C1)C1=C(O)CC(C)(C)CC1=O	-1.22% (inactive)
Cc1c(Br)c([N+](=O)[O-])nn1CC(=O)Nc1sc2c(c1C(=O)OC(C)C)CCC(C)C2 (configuration not stated)	-2.96% (inactive)
CCOc1ncccc1C(=O)OCC(=O)c1c[nH]c2ccccc12	2.18% (inactive)
CCn1c(=O)cc(SCC(=O)NCCC2=CCCCC2)c2ccccc21	3.21% (inactive)
CCNc1nc(N)nc(Oc2ccc(OCC)nn2)n1	1.15% (inactive)
Cc1ccc(Cl)cc1NC(=O)C1CCN(S(C)(=O)=O)CC1	5.08% (inactive)
